Screens: PubChem BioAssay, Johns Hopkins Ion Channel Center
KCNQ2 enhance: potentiators of rat KCNQ2 potassium channel. Potassium voltage-gated channel subfamily KQT member 2 (Rattus norvegicus), O88943. CHO-K1 KCNQ2, FluxOR thallium flux fluorescence; active compounds read high. B-score at 10 µM. actives 0.54% (n = 310,000);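 active = fluorescence ratio B-score at least 3 SD of library B-scores, with initial fluorescence B-score within 3 of them, cut at about 5.3 in these data; same plate scores as AID 2156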;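 also: B-score of peak minus minimum over baseline fluorescence ratio after K+ and Tl+ stimulus; positive B-score means potentiation of KCNQ2 with more thallium influx and brighter signal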
KCNQ2 inh: rat KCNQ2 potassium channel inhibitors, primary screen, cell-based, CHO-K1, FluxOR thallium flux, B-score | Potassium voltage-gated channel subfamily KQT member 2 (Rattus norvegicus), O88943 | 20 min; active compounds read low | B-score at 10 µM | actives 1.1% (n = 310,000) | AID 2156, 2009;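 active = fluorescence ratio B-score at most minus 3 library SDs, with starting brightness B-score within 2 library SDs, cut at about -5.5 in these data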
Kir21 conf inh: mouse Kir2.1 channel blockers, retest, confirmation, cell-based, FluxOR thallium flux, duplicate. Kir2.1-expressing cells, FluxOR thallium flux fluorescence; active compounds read low. shares compounds with KCNQ2 enhance. Tl flux remaining, % of negative control (active compounds read low), % at 10 µM. AID 2032, 2009. actives 41% (n = 2,300);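 active = Primary-screen hit whose thallium flux fell at least 3 control SD below untreated wells in both duplicates, with normal baseline fluorescence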;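 also: 0% = blank wells without stimulus and 100% = stimulated no-compound controls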
HEK293 Tl flux: counter-screen for Kir2.1 inhibitors: effect in parental HEK293 cells; FluxOR signal as % of negative control (100 = no effect), % at 10 µM; shares compounds with KCNQ2 enhance; actives 19% (n = 2,300); AID 2105; FluxOR thallium flux fluorescence; 0% = unstimulated blank wells;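 active = dye signal at least 3 control SD above or below untreated wells in both duplicates, raw fluorescence within 3, either direction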;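 also: percent is based on the flux ratio of peak minus minimum fluorescence over baseline F0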
CHO-K1 ctr: nonspecific thallium flux increase in parental CHO-K1, confirmation, counter-screen for KCNQ2 potentiator project, cell-based, FluxOR thallium flux, duplicate. shares compounds with KCNQ2 enhance. actives 43% (n = 1,200). activity increase over 3SD of controls, % at 10 µM. parental CHO-K1 cells, FluxOR thallium flux fluorescence; zero = vehicle mean+3SD, 100% = vehicle-minus-blank window. AID 2282, 2010;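 active = signal rise of at least 3 SD above the untreated control mean, in both duplicate wells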;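 also: counter screen of KCNQ2 potentiator hits so any rise reflects channel-independent effects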
KCNQ1 pot spec: human KCNQ1 channel potentiation off-target, confirmation, selectivity assay for KCNQ2 potentiator project, cell-based, CHO, FluxOR thallium flux | CHO KCNQ1 stable, FluxOR thallium flux fluorescence; beyond 3SD, as % of vehicle-control signal | activation over 3SD threshold, % at 10 µM | AID 2283, 2010 | shares compounds with KCNQ2 enhance | actives 28% (n = 1,200);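 active = fluorescence ratio rise of at least 3 SD of vehicle wells above their mean, in both replicate wells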;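 also: 0% = vehicle mean plus 3 SD and 100% = vehicle minus unstimulated blank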
Target sequence (P51787 whole entry, looked up): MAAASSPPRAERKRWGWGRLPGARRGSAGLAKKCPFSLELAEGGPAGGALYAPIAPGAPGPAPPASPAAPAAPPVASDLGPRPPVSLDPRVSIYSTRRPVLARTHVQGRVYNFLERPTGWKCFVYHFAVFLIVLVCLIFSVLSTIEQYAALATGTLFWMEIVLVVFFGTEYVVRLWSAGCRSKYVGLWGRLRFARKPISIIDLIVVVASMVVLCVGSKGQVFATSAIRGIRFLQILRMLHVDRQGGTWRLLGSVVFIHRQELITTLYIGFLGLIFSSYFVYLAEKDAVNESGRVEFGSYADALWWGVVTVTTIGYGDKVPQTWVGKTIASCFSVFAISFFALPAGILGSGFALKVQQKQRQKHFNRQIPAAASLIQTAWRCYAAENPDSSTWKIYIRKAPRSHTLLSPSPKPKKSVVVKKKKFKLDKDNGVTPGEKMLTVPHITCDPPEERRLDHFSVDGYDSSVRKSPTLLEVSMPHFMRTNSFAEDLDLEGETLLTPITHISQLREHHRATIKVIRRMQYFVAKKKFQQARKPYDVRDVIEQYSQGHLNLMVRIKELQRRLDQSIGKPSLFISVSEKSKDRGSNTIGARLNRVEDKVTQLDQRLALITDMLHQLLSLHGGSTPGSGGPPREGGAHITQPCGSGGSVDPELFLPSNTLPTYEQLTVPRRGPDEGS
KCNQ2 pot confirm: rat KCNQ2 channel potentiators, confirmation, cell-based, CHO, FluxOR thallium flux, duplicate. shares compounds with KCNQ2 enhance. CHO-KCNQ2 cells, FluxOR thallium flux fluorescence. potentiation, less the hit threshold, % at 10 µM. actives 68% (n = 1,200);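 active = fluorescence ratio rising 3 SD or more over the vehicle control mean in both replicates, plus primary screen hit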;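 also: peak minus minimum thallium fluorescence divided by baseline after K/Tl stimulus; 0% = vehicle mean plus 3 SD and 100% = vehicle minus unstimulated blank difference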
Kir2-1 sel: mouse Kir2.1 channel activation off-target, confirmation, selectivity assay for KCNQ2 potentiator project, cell-based, HEK293, FluxOR thallium flux | shares compounds with KCNQ2 enhance | HEK293 Kir2.1, FluxOR thallium flux fluorescence | activity over 3SD threshold, % at 10 µM | actives 2% (n = 1,200);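 active = fluorescence ratio rise of at least 3 SD above the vehicle-control mean, seen in both replicates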;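 also: 0% = vehicle mean plus 3 SD and 100% = vehicle minus no-stimulus blank window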
KCNQ2 W236L pot: potentiators of retigabine-insensitive KCNQ2 W236L, mechanism study for KCNQ2 potentiator project, cell-based, rat KCNQ2 W236L, CHO, automated patch clamp. actives 10% (n = 940). shares compounds with KCNQ2 enhance. current increase over 3SD of negative controls (%), active compounds read high, % at 25 µM. automated patch clamp current;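 active = current increase at least 3 SD of the untreated controls above them in both duplicate recordings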
Active calls of the source: *. Sampled rows, rich in hits. Any-hit rate of the full collection: about 1.6%.

How did Cc1cc(C)c2c(N)c(C(=O)c3ccccc3)sc2n1 do in these assays?
KCNQ2 inh: inactive

What do the screens show for `COCCNC(=S)N1CCN(c2nc(-c3cccc(OC)c3)cs2)CC1`?
KCNQ2 inh: inactive

Results for Fc1cccc(/C=N/Nc2ccc3ccccc3n2)c1 ?
KCNQ2 enhance: 12*; KCNQ2 inh: inactive; Kir21 conf inh: inactive; HEK293 Tl flux: inactive; CHO-K1 ctr: -14; KCNQ1 pot spec: -21; KCNQ2 pot confirm: -20; Kir2-1 sel: -30

What do the screens show for `O=C(Cn1ncc2c([nH]c3ccccc32)c1=O)NCCc1ccc(Cl)cc1`?
KCNQ2 inh: inactive

What do the screens show for `COc1ccc(C(=O)c2ccc(Cl)cc2)cc1`?
KCNQ2 enhance: 0.7; KCNQ2 inh: inactive

What do the screens show for `Cc1ccc(N(CC2CO2)S(=O)(=O)c2ccc(C)cc2)cc1` (configuration not stated)?
KCNQ2 inh: inactive

How did Oc1c(Cl)cc(Cl)cc1/C=N/NC(=S)NC1CC2C=CC1C2 (configuration not stated) do in these assays?
KCNQ2 enhance: 7.2*; KCNQ2 inh: inactive; Kir21 conf inh: inactive; HEK293 Tl flux: inactive; CHO-K1 ctr: -10; KCNQ1 pot spec: 70*; KCNQ2 pot confirm: -16; Kir2-1 sel: -27

What do the screens show for `CCCn1c(=O)c(C(=O)NCc2ccccc2Cl)c(O)c2ccccc21`?
KCNQ2 inh: inactive

How did Cc1ccc(N=C2N=C(N)c3ccccc32)c(C)c1 do in these assays?
KCNQ2 enhance: 0.03; KCNQ2 inh: inactive

How did CCC(C)Sc1cc(-c2nc3ccccn3c2NC2CCCCC2)ccc1OC (configuration not stated) do in these assays?
KCNQ2 enhance: 0.01; KCNQ2 inh: inactive

What do the screens show for `COc1ccc(CN2CCNC(=O)C2CC(=O)N(C)Cc2ccon2)cc1OC` (configuration not stated)?
KCNQ2 enhance: 0.95; KCNQ2 inh: inactive

Results for CCN(CC)S(=O)(=O)c1cccc(C(=O)N[C@H](C(=O)NNC(=O)c2ccccc2)C(C)C)c1 ?
KCNQ2 enhance: 8*; KCNQ2 inh: inactive; Kir21 conf inh: inactive; HEK293 Tl flux: inactive; CHO-K1 ctr: -25; KCNQ1 pot spec: 0.2*; KCNQ2 pot confirm: -23; Kir2-1 sel: -23

Results for Cn1c(-c2ccccc2)cnc1NCc1ccccc1 ?
KCNQ2 inh: inactive

How did C=CS(=O)(=O)c1sc(Cl)c(N2CCOCC2)c1[N+](=O)[O-] do in these assays?
KCNQ2 enhance: -6.8; KCNQ2 inh: -6.8*; Kir21 conf inh: 20%*; HEK293 Tl flux: 48%*

Results for Cc1ccc(-c2nn(-c3ccccc3)cc2CSC(=N)N)cc1 ?
KCNQ2 inh: inactive; Kir21 conf inh: inactive; HEK293 Tl flux: inactive

How did CC(NC(=O)/C(C#N)=C/c1cn[nH]c1-c1ccccc1)c1ccccc1 (configuration not stated) do in these assays?
KCNQ2 inh: inactive

Results for COc1ccc(C)cc1Nc1c2c(nc3ccccc13)CCC2 ?
KCNQ2 enhance: 0.19; KCNQ2 inh: inactive; Kir21 conf inh: inactive; HEK293 Tl flux: inactive

How did Cc1ccccc1-c1ccc(=O)n(CC(=O)Nc2ccc(C(=O)N3CCCC3)cc2)n1 do in these assays?
KCNQ2 enhance: 0.65; KCNQ2 inh: inactive

What do the screens show for `Fc1ccc(CSc2nc3ccccc3[nH]2)cc1`?
KCNQ2 inh: inactive

What do the screens show for `CCCCOC(=O)Cn1c(=N)n(CCN2CCOCC2)c2ccccc21`?
KCNQ2 inh: inactive

How did N#Cc1ccc(OCc2nnc(SCC(=O)N3CCCc4ccccc43)n2-c2ccccc2)cc1 do in these assays?
KCNQ2 inh: inactive

What do the screens show for `CC(C(=O)N1c2ccc(F)cc2CCC1C)N1C(=O)c2ccccc2C1=O` (configuration not stated)?
KCNQ2 enhance: 7.6*; KCNQ2 inh: inactive; Kir21 conf inh: inactive; HEK293 Tl flux: 123%*; CHO-K1 ctr: 103*; KCNQ1 pot spec: -9; KCNQ2 pot confirm: -12; Kir2-1 sel: -32

Results for O=[N+]([O-])c1ccc(S(=O)(=O)c2ccccc2)nc1 ?
KCNQ2 enhance: -5.9; KCNQ2 inh: -5.9*; Kir21 conf inh: inactive; HEK293 Tl flux: 70%*

Results for Cc1ccc(O)c(NC(=S)NC(=O)Cc2ccc(Cl)cc2)c1 ?
KCNQ2 enhance: 7*; KCNQ2 inh: inactive; Kir21 conf inh: inactive; HEK293 Tl flux: inactive; CHO-K1 ctr: 0.0*; KCNQ1 pot spec: -14; KCNQ2 pot confirm: -22; Kir2-1 sel: -44

Results for CC(=O)Nc1ccc(S(=O)(=O)/N=C2\C(=O)c3ccccc3C([O-])=C2n2cc[n+](-c3ccccn3)c2)cc1 ?
KCNQ2 inh: inactive

Results for CCCCOc1ccc(C(=O)NCC(=O)NCc2ccncc2)cc1 ?
KCNQ2 inh: inactive
